Assay results from PubChem BioAssay (NCATS).
Results filed as inconclusive are left out. For some assays here: Potency and affinity values are given separately. Calls of active or inactive are those of the source. Unless noted, no rule for the calls is given here.

Columns and labels:
[1] = Ebola virus entry assay, ratio channel
[2] = Ebola virus entry assay, green channel fluorescence
[3] = Ebola virus entry assay, reporter ratio channel; Channel type: primary
[4] = Ebola virus entry assay, blue channel (ratio component)
[5] = qHTS assay for measurement of the activity of small molecule inhibitors on Zika virus induced Caspase-3 activity in human iPSC derived neural progenitor cells (hNPCs) (AID 1224857; active = well fitted inhibition curve with a large enough effect; also: nearly all actives have a fitted effect of over 65% in size); conditions: hNPCs ZIKV-induced caspase-3/7, Caspase-Glo luminescence, 6 h; series mostly up to 45.7 µM
In short: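 Quantitative HTS format: human iPSC neural progenitors, 1 h compound pretreatment, ZIKV 2 FFU/cell for 6 h at 37 C. Percent inhibition derived from luminescent caspase-3/7 signal between uninfected and infected controls.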

[6] = qHTS assay for measurement of the activity of small molecule inhibitors on Zika virus induced Caspase-3 activity in human astrocytoma cells (AID 1224859; active = well fitted inhibition curve with a large enough effect); conditions: SNB-19 ZIKV-induced caspase-3/7, luminescence, 6 h; series mostly up to 45.7 µM
In short: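 Readout is luminescence from Caspase-Glo 3/7 added after a 6 h ZIKV infection (2 FFU/cell) of compound-pretreated (1 h) SNB-19 cells; data expressed as % inhibition versus uninfected and infected wells.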

Measured: Potency

O=S(=O)(c1ccc(Cl)cc1)c1ccc(Cl)cc1
inactive: [1] | [2] | [3] | [4] | [5] | [6]

Nc1ccc(Sc2ccc(N)cc2)cc1
inactive: [1] | [2] | [3] | [4] | [5] | [6]

O=C(O)COc1nc(Cl)c(Cl)cc1Cl
inactive: [1] | [2] | [3] | [4] | [5] | [6]

O=[N+]([O-])/N=C1\NCCN1Cc1ccc(Cl)nc1
inactive: [1] | [2] | [3] | [4] | [5] | [6]

OCCCBr
inactive: [1] | [2] | [3] | [4] | [5] | [6]

CN(C)c1ccc(N=NS(=O)(=O)O)cc1
inactive: [1] | [3]

c1cc2ccc3cccc4ccc(c1)c2c34
inactive: [1] | [2] | [3] | [4] | [5] | [6]

COC(=O)c1c(Cl)c(Cl)c(C(=O)OC)c(Cl)c1Cl
inactive: [1] | [2] | [3] | [4]

CS(=O)(=O)c1ccc(C(=O)C2C(=O)CCCC2=O)c([N+](=O)[O-])c1
inactive: [1] | [2] | [3] | [4] | [5] | [6]

CCCCC(CC)COC(=O)c1ccccc1C(=O)OCC(CC)CCCC (stereo not given)
inactive: [1] | [2] | [3] | [4] | [5]

Oc1ccc2c3c1O[C@H]1[C@@H](O)C=C[C@H]4[C@@H](C2)NCC[C@@]341
inactive: [1] | [2] | [3] | [4] | [5] | [6]

Nc1ccc([N+](=O)[O-])cc1
inactive: [1] | [2] | [3] | [4] | [5] | [6]
